Source: PubChem (several laboratories)
Compounds with a hit are over-represented: about 3.8% of the library has one in this group of screens.
Shn3 inh set2: Schnurri-3 reporter inhibition in Clone20 osteoblasts; Clone20 osteoblast Shn3 3'UTR firefly luciferase, 24 h; inhibition, % at 12.5 µM; 360,000 compounds, 0.52% hits; AID 588674;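 active = mean inhibition of at least 75% with every replicate also reaching 75%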
Jurkat NFkB inh: lowers PMA/ionomycin-induced NF-kB signal in Jurkat cells | PMA/ionomycin-induced NF-kB luciferase reporter, luminescence | inhibition, % at 4 µM | 330,000 compounds, 0.53% hits | AID 435003; in the data active = inhibition above about 50%
Mdm2-MdmX inh: disrupts the human Mdm2-MdmX interaction. SaOS-2 split-luciferase Mdm2/MdmX complementation, luminescence. 330,000 compounds, 3% hits. inhibition, % at 8 µM. AID 485346;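 active = inhibition of at least 50% at 8 µM in the primary screen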
697 NFkB inh: lowers PMA/ionomycin-induced NF-kB signal in 697 B cells; inhibition, % at 4 µM; 330,000 compounds, 0.33% hits; 697 B-cell NF-kB luciferase reporter, 16 h; AID 435022; in the data active = inhibition above about 35%
Gli-Sufu antag: antagonists of Gli-Sufu signaling; Sufu-KO-LIGHT fibroblasts, Gli luciferase reporter luminescence; inhibition, % at 5 µM; 340,000 compounds, 0.74% hits; AID 588413;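 active = inhibition above about 55%, limit read from the data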
Mdm2 MdmX conf: human Mdm2/MdmX binding inhibition, confirmed | 10,000 compounds, 55% hits | inhibition, % at 8 µM | shares compounds with Mdm2-MdmX inh | luminescent assay | AID 489028; in the data active = inhibition above about 40%
FLuc counter: inhibits full-length luciferase, flagging false Mdm2/MdmX hits | AID 504607 | SaOS-2 full-length luciferase counterscreen, luminescence | shares compounds with Mdm2-MdmX inh | 6,200 compounds, 77% hits | inhibition, % at 8 µM;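 active = mean inhibition at 8 µM reaching about 37%, which flags the compound as non-specific, limit read from the data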;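 also: p53-null SaOS-2 cells with luciferase driven by a doxycycline-inducible promoter; compound on cells about two nights before reading with doxycycline added after day one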
Of the large screens only hits and unclear results are named; the others gave an inactive call (follow-up assays come after a bar, where shown).

CN(C)c1nc(=NCc2ccco2)ss1	none (no result: Jurkat NFkB inh, Mdm2-MdmX inh, 697 NFkB inh)
COc1ccc(C(CCNC(C)c2ccccc2)C(C)C)cc1 (centres undefined)	Mdm2-MdmX inh 55 | Mdm2 MdmX conf inactive
COCc1c(C(=O)N/N=C/c2ccc(C)o2)nnn1-c1nonc1N	none
O=C(CN(c1cccc(C(F)(F)F)c1)S(=O)(=O)c1ccc(Cl)c([N+](=O)[O-])c1)NCc1ccc(F)cc1	Mdm2-MdmX inh 100.5 | Mdm2 MdmX conf inactive | FLuc counter 95.0
O=C(/C=C/c1ccc2c(c1)OCO2)Nc1nc(-c2ccc(F)cc2F)cs1	none (no result: Shn3 inh set2, Gli-Sufu antag)
CCCC1(c2ccccc2)NC(=O)N(CC(=O)Nc2sc(-c3ccccc3)cc2C(=O)OCC)C1=O (centres undefined)	Mdm2-MdmX inh 77 | Mdm2 MdmX conf 55 | FLuc counter 53
C=CS(=O)(=O)N(Cc1ccccc1)[C@H](CO)CC(C)C	none (no result: Jurkat NFkB inh, Mdm2-MdmX inh, 697 NFkB inh)
Cc1cc(C)n(-c2nc3ccccc3c(=O)n2OCC#N)n1	Mdm2-MdmX inh 66 | Mdm2 MdmX conf 49 | FLuc counter 46
CC(C)c1[nH]nc2c1C(c1cccnc1)C(C#N)=C(N)O2 (centres undefined)	none
Cc1ccc(/C(N)=N/OC(=O)c2ccc3ccccc3c2)cc1	Mdm2-MdmX inh 94.4 | Mdm2 MdmX conf inactive | FLuc counter 117.0
Cc1ccc(NS(=O)(=O)c2cccc3nsnc23)cc1[N+](=O)[O-]	none
S=c1[nH]nc(-c2ccco2)n1/N=C/C(Cl)=C/c1ccccc1	Mdm2-MdmX inh 61.9 (no result: Shn3 inh set2) | Mdm2 MdmX conf inactive
CC(=O)c1cccc(NC(=O)Nc2ccc3c(c2)N(C)C(=O)CS3)c1	Mdm2-MdmX inh 51 | Mdm2 MdmX conf inactive
COCCN(CCOC)S(=O)(=O)c1ccc(C(=O)Nc2nc(-c3ccccc3)c(C(=O)c3ccccc3)s2)cc1	none
COc1ccc(/C=C/C(=O)N2CCN(c3ccccn3)CC2)c(OC)c1OC	none
CC[C@]12c3[nH]c4ccccc4c3CCN1C(=O)C(CC(=O)NC/C=C(\C)CCC=C(C)C)C[C@@H]2C(=O)N1CCN(C(=O)c2ccco2)CC1 (some centres undefined)	Mdm2-MdmX inh 54 | Mdm2 MdmX conf inactive
C#CCN(C(=O)c1ccc(OC2CCN(Cc3ccccn3)CC2)cc1)C1CCCCC1	none
CN(C)CCNc1ccc(-c2nn(C)c(=O)c3ccccc23)cc1[N+](=O)[O-]	Mdm2-MdmX inh 53 | Mdm2 MdmX conf inactive | FLuc counter 78
O=C(Nc1ccc([N+](=O)[O-])cc1)/C(=C/c1cccc([N+](=O)[O-])c1)NC(=O)C1CCCCC1	none
COC(=O)N1C(=O)[C@@](c2ccccc2)(C2CCCCC2)N1C(=O)OC	Mdm2-MdmX inh 66 | Mdm2 MdmX conf 45 | FLuc counter 49
COCCNc1oc(/C=C/c2ccc(F)cc2)nc1S(=O)(=O)c1ccccc1	none
COc1cccc(/C=N/Nc2nc3ccccc3[nH]2)c1O	Shn3 inh set2 inconclusive, Mdm2-MdmX inh 61.1 | Mdm2 MdmX conf 40.2 | FLuc counter 60.6
CSc1nc2sc3c(c2c(=O)[nH]1)CC(C)(C)OC3	none
Nc1cc(=O)[nH]c(SCC(=O)NCCC2=CCCCC2)n1	none
COC(=O)Nc1nc(-c2ccccc2)c(C(=O)c2ccc(Cl)cc2)s1	Mdm2-MdmX inh 61 | Mdm2 MdmX conf 55 | FLuc counter 88
Cc1cc(CCNC=O)c(C)c2c1oc1ccccc12	none (no result: Jurkat NFkB inh, Mdm2-MdmX inh, 697 NFkB inh)
C[n+]1ccc(/C=C/c2c[nH]c3ccc(F)cc23)cc1	none
COc1cc(OC)cc(-c2nnc(NC(=O)c3ccc4c(c3)OCCO4)o2)c1	Mdm2-MdmX inh 53 | Mdm2 MdmX conf inactive
O=C(Nc1cc(S(=O)(=O)Nc2ccc(Cl)cc2)ccc1N1CCCCC1)c1ccc(F)cc1Cl	Mdm2-MdmX inh 67 | Mdm2 MdmX conf inactive
COc1cccc(Cn2nnc(C(=O)NCCc3ccc(Cl)cc3)c2N)c1	none
Cc1c(C(=O)c2ccccc2)c(=O)n(C)c(=O)n1C	none
CC(=O)Nc1ccc(NC(=O)COC(=O)c2c3c(nc4ccccc24)CCN(Cc2ccccc2)C3)cc1	Mdm2-MdmX inh 51 | Mdm2 MdmX conf 56 | FLuc counter 84
Cc1cc(OCC(=O)OCC(=O)NCC2CCCO2)ccc1Cl (centres undefined)	none
COc1cc(C#Cc2c(-c3cncn3C)n(C)c3ccc(-c4ccc(OC)nc4)cc23)cc(OC)c1	Shn3 inh set2 94, Mdm2-MdmX inh 69 | Mdm2 MdmX conf inactive | FLuc counter 58
COc1ccc(NC(=O)c2cccc(S(=O)(=O)N3CCCCCC3)c2)cc1	none
Cc1ccc(S(=O)(=O)c2nc(S(C)(=O)=O)sc2N2CCCCCC2)cc1	none
OCc1cn(-c2ccccc2)nc1-c1ccc(-c2nn(-c3ccccc3)cc2CO)cc1	none
COc1ccc(-c2nn(-c3ccccc3)cc2/C=N/N2C(=O)CSC2=S)cc1	Mdm2-MdmX inh 96.8 | Mdm2 MdmX conf inactive
CC(C)C[C@H](CO)N(Cc1ccccc1)S(=O)(=O)N(Cc1ccccc1)[C@@H](CO)CC(C)C	Mdm2-MdmX inh 91 | Mdm2 MdmX conf inactive
Cc1cc(=O)oc2cc(OCC(=O)c3ccc4c(c3)NC(=O)CO4)ccc12	Mdm2-MdmX inh 65 | Mdm2 MdmX conf 54 | FLuc counter 109
CCOc1ccccc1NC(=O)Nc1ccc2c(c1)OCO2	none
Cc1ccc2[nH]c(C)c(/C=C/c3cc[n+](C)cc3)c2c1	Mdm2-MdmX inh 74 | Mdm2 MdmX conf 67 | FLuc counter 54
CCOc1c(Br)cc(CNc2ccc3c(c2)OCCO3)cc1OC	Mdm2-MdmX inh 71 | Mdm2 MdmX conf 58 | FLuc counter 57
C/C(=N\NC(=O)c1nnn(-c2nonc2N)c1CN1CCc2ccccc21)c1ccccc1O	Shn3 inh set2 inconclusive, Mdm2-MdmX inh 69 | Mdm2 MdmX conf 67 | FLuc counter inactive
CCc1ccc(/C=C(\Cl)c2nc3cc(Cl)ccc3c(=O)[nH]2)cc1	none
COc1cc(/C=N/NC(=O)c2nnn(-c3nonc3N)c2C)ccc1OCc1ccc(Cl)cc1	none (no result: Jurkat NFkB inh, Mdm2-MdmX inh, 697 NFkB inh, Gli-Sufu antag)
CNC[C@H](CC1CCCCC1)NC[C@H](CO)NCCc1cccc(C(F)(F)F)c1	Mdm2-MdmX inh 99.2 | Mdm2 MdmX conf 96.6 | FLuc counter 58.4
COc1ccc(CCNC(=O)c2cc3c(=O)n4ccccc4nc3n(CCCN3CCOCC3)c2=N)cc1OC	none
Nc1nonc1-n1nnc(C(=O)N/N=C/c2cccc(F)c2)c1-c1ccc2c(c1)OCO2	none
Nc1ccc2c(c1)OC1(CCCC1)O2	Mdm2-MdmX inh 70 | Mdm2 MdmX conf 80 | FLuc counter 37
COc1cc(/C=N/Nc2nc3ccccc3s2)cc([N+](=O)[O-])c1O	none
COc1ccc(-c2sc3ccc(OC)cc3c2C#Cc2cncn2C)cc1	Mdm2-MdmX inh 54 | Mdm2 MdmX conf inactive
